Records with an inconclusive call do not appear. A call without a number means that no potency is given here. The source made the active and inactive calls. The call rests on the fitted dose curve; in most records, active means well fitted inhibition curve with a large enough effect; inconclusive means small, poorly fitted or top-dose-only effect; inactive means flat fitted curve, though single readings scatter.
molecular target: Calcium and integrin-binding protein 1 (Homo sapiens) (UniProt Q99828); assay: Primary qHTS for Identification of Calcium Integrin Binding Protein 1 (CIB1) Competitor (AID 1508620); conditions: CIB1-GST / FITC-alphaIIb peptide fluorescence polarization; series mostly up to 57.7 µM;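 further: GST tagged CIB1 binding a fluorescein labelled alphaIIb integrin peptide tracer; top concentration of the series differs between compounds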
Sequence (Q99828 whole entry, looked up): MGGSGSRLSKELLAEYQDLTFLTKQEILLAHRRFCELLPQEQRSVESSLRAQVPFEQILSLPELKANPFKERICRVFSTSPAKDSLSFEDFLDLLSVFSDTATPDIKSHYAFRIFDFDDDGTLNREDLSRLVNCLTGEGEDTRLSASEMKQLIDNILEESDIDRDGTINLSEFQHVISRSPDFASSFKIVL
Source text: Assay Provider: Ulhas P. Naik, PhD Sidney Kimmel Medical College Thomas Jefferson University, Philadelphia, PA Primary function of platelets is to maintain hemostasis. At the site of vascular injury, platelets adhere to adhesive proteins such as collagen and von Willebrand factor. Adherent platelets are activated and generate soluble platelet agonists such as thrombin, ADP and thromboxane A2. Following exposure of circulating platelets to these agonists, results in platelet shape change, granule secretion and activation of platelet integrin alphaIIb-beta3. Ligand binding to activated integrin alphaIIb-beta3 triggers outside-in signaling, leading to platelet aggregation, stabilization of platelet plug, and clot retraction. Upon atherosclerotic plaque rupture also causes platelet plug formation, which underlies a number of cardiovascular diseases such as myocardial infraction and stroke. A number of anti-platelet drugs such as aspirin, clopidogrel, prasugrel, vorapaxar, and eptifibatide are currently available to prevent the thrombotic complications. However, these anti-platelet agents have several limitations including inherent variability in individual responses, developing resistance, and serious bleeding side effects. For these reasons they are not suitable for long-term protection. Based on the experiences with current anti-platelet drugs, it appears that the most useful therapeutic approach is to intersect the secondary responses such as integrin outside-in signaling or recruitment of platelets by TxA2 and secreted ADP. Compounds, which can largely preserve the primary hemostatic function of platelets but inhibit secondary response will be most desired therapeutic agents for treatment of cardiovascular disease. CIB1 is a calcium integrin binding protein, which specifically interact with the alphaIIb subunit of integrin alphaIIb-beta3. Binding of CIB1 to alphaIIb regulates the outside-in signaling in platelets, which is needed for thrombus stabilization and thrombus growth. […] Therefore, we propose that discovery of a small molecule that can prevent the association of CIB1 and alphaIIb-beta3 will be a potential anti-platelet agent that can block the thrombus formation without undue effect on hemostasis. Reference: [1] Naik MU, Nigam A, Manrai P, et al. CIB1 deficiency results in impaired thrombosis: the potential role of CIB1 in outside-in signaling through integrin alpha IIb beta 3. J Thromb Haemost.
PROTOCOL TABLES SEQUENCE No. (1, 2, 3, etc.); […] (e.g., Cells, Incubation, Reagent, etc.); VALUE and DESCRIPTION. 1; Reagent; 3 uL; Protein or buffer (4/3x) 2; Compound; 46 nL; Control inhibitor / compound library 3; Time; 15 min; Room temperature incubation 4; Reagent; 1 uL; Fluorescent labeled peptide (4x) 5; Time; 1000 rpm; Centrifuge 6; Time; 15 min; Room temperature incubation 7; Detection; Ex 480/ Em 540; ViewLux Fluorescence Read NOTES (numbers refer to sequence above) 1; Protein Mixture: C1B1-GST (final concentrations of 1 uM). […] 3; Room temperature incubation. 4; Fluorescent Labeled Peptide: FITC-aIIb (final concentration of 100 nM). Sequence of alphaIIb peptide: Acetyl-[…]-FITC (purity is 95.83%). 5; Centrifuge 1000 rpm (164 g) for 15 seconds. 6; Room temperature incubation. 7; ViewLux Fluorescent Polization Read: excitation = 480(20) / emission = 540(25) S and P; FITC Dichroic mirror.

| Compound | Potency | activity change, negative = inhibition |
| --- | --- | --- |
| Cc1cc(O)c2c(c1)C(=O)c1cccc(O)c1C2=O | inactive |  |
| O=C(Nc1cc2cc[nH]c2cn1)c1ccccc1 | inactive |  |
| CNC(=O)c1cccc(-c2ccc3c(N4CCOC[C@H]4C)nc(N4CCOC[C@H]4C)nc3n2)c1 | inactive |  |
| CC(=O)SCC(Cc1ccccc1)C(=O)NCC(=O)OCc1ccccc1 (stereo not given) | inactive |  |
| CCc1ccc(C(=O)Nc2cc(CN3CCN(C)CC3)cc(C(F)(F)F)c2)cc1C#Cc1cnc2ccnn2c1 | inactive |  |
| COc1cc(C(C)C)c(Oc2cnc(NC(CO)CO)nc2N)cc1I | inactive |  |
| Cc1cnc(NC(=O)Nc2cc(Br)c(C)cc2OC[C@@H]2CNCCO2)cn1 | inactive |  |
| Cn1cnc2c(F)c(Nc3ccc(Br)cc3F)c(C(=O)NOCCO)cc21 | inactive |  |
| Cc1cc(Nc2ncc3c(n2)N(C)C(=O)N(c2cc(NC(=O)c4cccc(C(F)(F)F)c4)ccc2C)C3)n(C)n1 | inactive |  |
| C[C@H]1[C@@H](OC(=O)CCC(=O)O)O[C@@H]2O[C@@]3(C)CC[C@@H]4[C@H](C)CC[C@@H]1[C@@]24OO3 | inactive |  |
| COc1cc([C@@H]2c3cc4c(cc3[C@@H](O[C@@H]3O[C@@H]5CO[C@@H](c6cccs6)O[C@@H]5[C@H](O)[C@@H]3O)[C@H]3COC(=O)[C@H]23)OCO4)cc(OC)c1O | inactive |  |
| OCCN1C[C@H](O)[C@@H](O)[C@H](O)[C@@H]1CO | inactive |  |
| CC(C)C[C@H](NC(=O)[C@@H](NC(=O)c1cccc(-c2ccccc2)n1)[C@@H](C)O)B(O)O | inactive |  |
| OCCNC1CCCc2c1[nH]c1ccc(-c3ccccc3)cc21 (stereo not given) | inactive |  |
| CC[C@H]1OC(=O)[C@H](C)[C@@H](O[C@H]2C[C@@](C)(OC)[C@@H](O)[C@H](C)O2)[C@H](C)[C@@H](O[C@@H]2O[C@H](C)C[C@H](N(C)C)[C@@H]2O)[C@](C)(OC)C[C@@H](C)C(=O)[C@H](C)[C@@H](O)[C@]1(C)O | inactive |  |
| Cc1nc(NC(=O)N2CCC[C@@H]2C(N)=O)sc1-c1ccnc(C(C)(C)C(F)(F)F)c1 | inactive |  |
| COc1cc(OC)c(C=CS(=O)(=O)Cc2ccc(OC)c(NCC(=O)O)c2)c(OC)c1 | inactive |  |
| C[C@@H]1C(=O)O[C@H]2CC34[C@H]5C[C@@H](C(C)(C)C)C36[C@H](OC(=O)[C@@H]6O)O[C@@]4(C(=O)O5)[C@]21O (stereo not given in full) | inactive |  |
| C[C@H](CCC(=O)O)[C@H]1CCC2C3C[C@H](O)[C@@H]4C[C@H](O)CC[C@]4(C)C3CC[C@@]21C (stereo not given in full) | inactive |  |
| O=C(C=Cc1ccc(CN(CCO)CCc2c[nH]c3ccccc23)cc1)NO | inactive |  |

| Compound | Potency | activity change, negative = inhibition |
| --- | --- | --- |
| COc1ccc(S(=O)(=O)Nc2cc(-c3c(O)ccc4ccccc34)c(O)c3ccccc23)cc1 | inactive |  |
| CON=C(C(=O)N[C@@H]1C(=O)N2C(C(=O)O)=C(Cn3ccc(=N)n3CCO)CS[C@H]12)c1csc(N)n1 | inactive |  |
| C#CCC(Cc1cnc2nc(N)nc(N)c2n1)c1ccc(C(=O)N[C@@H](CCC(=O)O)C(=O)O)cc1 (stereo not given in full) | inactive |  |
| CCN(CC)Cc1ccc2cc(COC(=O)Nc3ccc(C(=O)NO)cc3)ccc2c1 | inactive |  |
| CC(=O)O[C@H]1C[C@@H]2CC[C@H]3[C@H]4C[C@H]([N+]5(C)CCCCC5)[C@@H](OC(C)=O)[C@@]4(C)CC[C@@H]3[C@@]2(C)C[C@H]1N1CCCCC1 | inactive |  |
| CN[C@@H]1C[C@H]2O[C@@](C)([C@H]1OC)n1c3ccccc3c3c4c(c5c6ccccc6n2c5c31)C(=O)N[C@H]4O | inactive |  |
| COc1cc(C(=O)NC2CCN(C)CC2)ccc1Nc1ncc2c(n1)N(C1CCCC1)CCC(=O)N2C(C)C | inactive |  |
| CCCNC(=O)[C@H]1O[C@H]1C(=O)N[C@H](C(=O)N1CCC[C@@H]1C(=O)OC)C(C)CC (stereo not given in full) | inactive |  |
| O=C1NC(O)CCN1[C@@H]1O[C@H](CO)[C@H](O)[C@H]1O (stereo not given in full) | inactive |  |
| CCN1CCN(C(=O)N[C@H](C(=O)N[C@@H]2C(=O)N3C(C(=O)O)=C(CSc4nnnn4C)CS[C@@H]23)c2ccc(O)cc2)C(=O)C1=O |  | -3.53% [at 12.4 µM] (inactive) |
| CCOC(=O)C1=C(C)NC(=S)NC1c1cccc(O)c1 (stereo not given) | inactive |  |
| CC[C@H](CC[C@@H](C)[C@H]1CC[C@H]2[C@@H]3CC=C4C[C@@H](O)CC[C@]4(C)[C@@H]3CC[C@]12C)C(C)C | inactive |  |
| C=C(C)[C@@H]1CC[C@]2(C)CC[C@]3(C)[C@H](CC[C@@H]4[C@@]5(C)CC[C@H](O)C(C)(C)[C@H]5CC[C@]43C)[C@@H]12 | inactive |  |
| CCN(CC)CCNC(=O)c1c(C)[nH]c(C=C2C(=O)Nc3ccc(F)cc32)c1C | inactive |  |
| COc1cc(C=CC(=O)CC(=O)C=Cc2ccc(O)c(OC)c2)ccc1O | inactive |  |
| COc1ccc(C=Cc2cc(OC)c(OC)c(OC)c2)cc1NC(=O)[C@H](N)CO | inactive |  |
| C[C@H](NC(=O)[C@@H](O)c1cc(F)cc(F)c1)C(=O)N[C@@H]1C(=O)N(C)c2ccccc2-c2ccccc21 | inactive |  |
| N[C@H]1CN(c2c(F)cc3c(=O)c(C(=O)O)cn(C4C[C@@H]4F)c3c2Cl)CC12CC2 (stereo not given in full) | inactive |  |
| Nc1ccc(C(=O)Nc2cccc(-c3nc(N4CCOCC4)c4oc5ncccc5c4n3)c2)cn1 | inactive |  |
| O=C(O)CCCCC(CCSCc1ccccc1)SCc1ccccc1 (stereo not given) | inactive |  |

Source: PubChem BioAssay (NCATS)
